Measurements published in PubChem BioAssay (NCATS).
Values joined by “and” are separate entries in the source; they are usually repeats but may differ in a detail not shown here. Equal values may be shown once. Results filed as inconclusive are left out. More than one record can exist for a structure, and the calls need not agree. Active and inactive are the calls of the source. Unless noted, the call rests on the fitted dose curve; in most records, active means well fitted curve in the direction sought with a large enough effect; inconclusive means small, poorly fitted or top-dose-only effect, or another doubt; inactive means no such curve, though single readings can be large; an effect the other way counts as inactive or inconclusive.

Tests used:
[1] = molecular target: Hexokinase-4 (Homo sapiens) + Glucokinase regulatory protein (Homo sapiens) (UniProt P35557+Q14397); experiment: qHTS assay for inhibitors of recombinant human GCK-GKRP interaction: HTRF assay (AID 743207);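 further: 0% = DMSO with GCK present and -100% = DMSO wells lacking GCK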
Summary of the method: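 Steps: dispense GCK–GKRP complex (5 nM each, GST- and FLAG-tagged) with 2 uM S6P; pin in compounds; add XL665/Eu-cryptate-labelled antibodies; incubate 60 min at room temperature; read time-resolved FRET at 665 and 615 nm.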

[2] = qHTS profiling of the MIPE4 collection as inhibitors of Plasmodium falciparum (3D7) proliferation (AID 743344; call rule not given here;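 further: scaled between DMSO vehicle wells and 0.29 µM artemisinin as full inhibition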); conditions: P. falciparum 3D7 in erythrocytes, SYBR Green DNA fluorescence, 72 h; at 28.5 µM (top of the series) unless noted
Summary of the method: (§1)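 Parasite DNA was quantified by SYBR Green I fluorescence (ex 485, em 535 nm) after overnight lysis in saponin/Triton buffer at room temperature. Cultures at 0.3% parasitemia and 2.5% hematocrit were first exposed to compound for 72 h at 37 C; signals were normalised to artemisinin (0.29 uM) and vehicle wells.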

[3] = qHTS profiling of the MIPE4 collection as inhibitors of Plasmodium falciparum (DD2) proliferation (AID 743345; call rule not given here); conditions: P. falciparum Dd2 in erythrocytes, SYBR Green DNA, 72 h; at 28.5 µM (top of the series) unless noted
Summary of the method: as §1

[4] = qHTS profiling of the MIPE4 collection as inhibitors of Plasmodium falciparum (DD2) proliferation (Rep 2) (AID 743346; call rule not given here); conditions: P. falciparum Dd2 in erythrocytes, SYBR Green DNA, 72 h; at 28.5 µM (top of the series) unless noted
Summary of the method: as §1

[5] = qHTS profiling of the MIPE4 collection as inhibitors of Plasmodium falciparum (HB3) proliferation (AID 743347; call rule not given here;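 further: plate controls were DMSO vehicle wells for no effect and artemisinin wells for full effect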); conditions: P. falciparum HB3 in erythrocytes, SYBR Green DNA, 72 h; at 28.5 µM (top of the series) unless noted
Summary of the method: as §1

[6] = High-throughput drug toxicity screening in the BPDCN cell line Gen2.2 (AID 1224824; call rule not given here;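 further: cells exposed to compounds for 48 h before reading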); conditions: Gen2.2 BPDCN cells; at 45.8 µM (top of the series) unless noted
Summary of the method: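 Gen2.2, 500 cells/well, phenol red-free RPMI/10% FBS/Pen-Strep; 48 h cpd, 37 °C/5% CO2; CTG lum, 15 min RT. Norm: DMSO = 100%, bortezomib 9.2 uM final = 0%.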

[7] = High-throughput drug toxicity screening in the BPDCN cell line Cal-1 (AID 1224825; call rule not given here); conditions: Cal-1 BPDCN cell viability, qHTS; at 45.8 µM (top of the series) unless noted
Summary of the method: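 CellTiter-Glo luminescence after 48 h compound exposure; percent activity scaled with DMSO as 100% and bortezomib (9.2 uM final) as 0%. Cal-1 cells seeded at 500/well in RPMI, 10% FBS, no phenol red.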

[8] = qHTS assay for measurement of the activity of small molecule inhibitors on Zika virus induced Caspase-3 activity in human iPSC derived neural progenitor cells (hNPCs) (AID 1224857); further: nearly all actives have a fitted effect of over 65% in size; further: potency means the concentration at half of the fitted maximal effect
Summary of the method: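 Pretreat hNPCs with compound 1 h; infect ZIKV 2 FFU/cell; 6 h 37 C, 5% CO2; Caspase-Glo 3/7, 30 min RT; luminescence; normalize to no-virus and virus-only wells.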

[9] = qHTS assay for measurement of the activity of small molecule inhibitors on Zika virus induced Caspase-3 activity in human astrocytoma cells (AID 1224859);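 further: plate controls were ZIKV-infected untreated cells for no effect and uninfected cells for full effect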
Summary of the method: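 Human SNB-19 astrocytoma cells in RPMI 1640 with 10% FBS receive compound one hour ahead of Zika virus at 2 FFU/cell. After 6 h infection, caspase-3/7 activity is detected by Caspase-Glo luminescence.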

[10] = qHTS Screen of the MIPE 4.0 Collection Against Ewings Sarcoma (RDES) (AID 1259252); further: nearly all actives have a fitted effect of over 35% in size; further: potency means the concentration at half of the fitted maximal effect
Summary of the method: (§2)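 Dose series incubated 48 h with cells in RPMI plus 5% FBS, glutamine and penicillin/streptomycin; cell viability then quantified via CellTiter-Glo.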

[11] = qHTS Screen of the MIPE 4.0 Collection Against Ewings Sarcoma (TC71) (AID 1259253); further: nearly all actives have a fitted effect of over 40% in size; further: potency means the concentration at half of the fitted maximal effect
Summary of the method: as §2

[12] = qHTS Screen of the MIPE 4.0 Collection Against Ewings Sarcoma (TC32) (AID 1259256); further: nearly all actives have a fitted effect of over 45% in size; further: potency means the concentration at half of the fitted maximal effect
Summary of the method: as §2

[13] = qHTS assay to identify small molecule inhibitors of chordoma cells - UCH-2 (AID 1259356); further: on the % scale 0 is the no-effect control and ±100 the full control effect
[14] = qHTS profiling for inhibitors of Plasmodium falciparum (3D7) proliferation (AID 743322);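 further: infected erythrocytes exposed to compound for 72 h before lysis; 100% = DMSO vehicle wells and 0% = 0.29 µM artemisinin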; conditions: P. falciparum 3D7 proliferation, at 28.7 µM (top of the series)
Summary of the method: as §1

[15] = qHTS profiling for inhibitors of Plasmodium falciparum (DD2) proliferation (AID 743323; call rule not given here); conditions: at 28.7 µM (top of the series), lower = more inhibition
Summary of the method: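 SYBR Green fluorescence (ex 485, em 535 nm) of lysed cultures gives parasite DNA content; wells normalized to artemisinin (0.29 uM) and DMSO controls. Infected red cells: 0.3% parasitemia, 2.5% hematocrit, 72 h, 37 C.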

[16] = qHTS Screen of the MIPE 4.0 Collection Against Ewings Sarcoma (EW8) (AID 1259255); further: potency means the concentration at half of the fitted maximal effect; nearly all actives have a fitted effect of over 35% in size
Summary of the method: as §2

[17] = qHTS Assay for Identifying Gametocytocidal Compounds (AID 743244);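 further: on the % scale 0 is the no-effect control and ±100 the full control effect; actives lower the fluorescent signal which means gametocytes are killed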; conditions: P. falciparum 3D7 stage III-V gametocytes, alamarBlue, 72 h; max response: stronger effect = lower value
Summary of the method: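 Compounds are pinned into medium, gametocytes (stage III–V, 3D7, 20,000 cells/well) added, and plates held 72 h at 37 °C in 5% CO2. AlamarBlue follows for 24 h before fluorescence reading.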

[18] = qHTS assay for cell viability of HEK293 cells (AID 743288); conditions: ATP luminescence (CellTiter-Glo), 18 h; max response: stronger effect = lower value; further: on the % scale 0 is the no-effect control and ±100 the full control effect; nearly all actives have a fitted effect of over 50% in size
Summary of the method: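 Quantitative high-throughput screen: compounds were pinned onto parental HEK293 cells (2,000 per well) after a minimum 5 h settling at 37 C, incubated 18 h at 37 C, and intracellular ATP measured by luciferase luminescence.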

[19] = qHTS assay to identify small molecule inhibitors of chordoma cells - UCH-1 (AID 1259355); further: on the % scale 0 is the no-effect control and ±100 the full control effect; nearly all actives have a fitted effect of over 55% in size
Summary of the method: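 Screening used approved and investigational drugs in 15-point titration against 800 seeded cells per well. A fixed combination of auranofin with camptothecin, doxorubicin, rubitecan and topotecan followed compound addition, and growth was scored by CellTiter-Glo after 48hr.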

[20] = qHTS profiling for inhibitors of Plasmodium falciparum (HB3) proliferation (AID 743324); conditions: Plasmodium falciparum HB3 blood-stage proliferation; at 28.7 µM (top of the series);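 further: 100% = DMSO vehicle wells and 0% = artemisinin-treated control wells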
Summary of the method: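 SYBR Green fluorescence (485 ex/535 em) of lysed cultures, incubated overnight at room temperature in the dark, quantifies parasite DNA. Infected erythrocytes at 0.3% parasitemia and 2.5% hematocrit were exposed 72 h; values normalized to DMSO and 0.29 uM artemisinin controls.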

Hexokinase-4 (Homo sapiens) + Glucokinase regulatory protein (Homo sapiens), sequence (P35557 whole entry, looked up): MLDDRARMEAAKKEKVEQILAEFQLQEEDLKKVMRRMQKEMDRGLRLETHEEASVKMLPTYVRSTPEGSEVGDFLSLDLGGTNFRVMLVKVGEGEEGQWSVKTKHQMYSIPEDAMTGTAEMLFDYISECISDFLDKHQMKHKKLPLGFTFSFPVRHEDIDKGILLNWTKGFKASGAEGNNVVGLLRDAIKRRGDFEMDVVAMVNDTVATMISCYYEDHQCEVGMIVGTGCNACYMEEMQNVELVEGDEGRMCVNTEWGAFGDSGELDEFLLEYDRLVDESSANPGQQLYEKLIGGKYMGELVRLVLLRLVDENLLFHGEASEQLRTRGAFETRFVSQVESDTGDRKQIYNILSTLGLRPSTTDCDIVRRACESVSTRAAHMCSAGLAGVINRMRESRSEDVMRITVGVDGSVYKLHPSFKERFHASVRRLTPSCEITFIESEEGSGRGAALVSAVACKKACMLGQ
Hexokinase-4 (Homo sapiens) + Glucokinase regulatory protein (Homo sapiens), sequence (Q14397 whole entry, looked up): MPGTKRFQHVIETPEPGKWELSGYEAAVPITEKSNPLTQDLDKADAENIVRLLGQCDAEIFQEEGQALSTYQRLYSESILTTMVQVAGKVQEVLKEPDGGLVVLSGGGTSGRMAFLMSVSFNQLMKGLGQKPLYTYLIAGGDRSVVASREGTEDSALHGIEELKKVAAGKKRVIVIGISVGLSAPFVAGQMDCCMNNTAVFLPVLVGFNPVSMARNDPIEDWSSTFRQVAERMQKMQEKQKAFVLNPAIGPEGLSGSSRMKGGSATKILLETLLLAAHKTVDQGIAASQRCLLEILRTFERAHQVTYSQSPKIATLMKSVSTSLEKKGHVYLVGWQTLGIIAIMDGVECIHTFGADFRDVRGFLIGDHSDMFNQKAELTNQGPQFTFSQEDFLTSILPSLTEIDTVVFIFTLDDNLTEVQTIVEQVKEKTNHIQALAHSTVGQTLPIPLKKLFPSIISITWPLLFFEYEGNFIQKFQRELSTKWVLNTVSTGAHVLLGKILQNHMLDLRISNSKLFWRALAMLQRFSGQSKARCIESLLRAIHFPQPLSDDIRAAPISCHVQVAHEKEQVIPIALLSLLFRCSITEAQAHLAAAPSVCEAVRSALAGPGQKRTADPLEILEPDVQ

| SMILES | Potency [1] | parasite growth, % of DMSO control [2] [%] | parasite growth remaining, % of DMSO control (lower = more inhibition) [3] [%] | parasite growth, % of control (lower = inhibition) [4] [%] | growth, % of control [5] [%] | cell viability, % of control (lower = more cytotoxic) [6] [%] | viability (% of control) [7] [%] | Potency [8] | Potency [9] | Potency [10] | Potency [11] | Potency [12] | outcome [13] | remaining parasite growth % (stronger effect = lower value) [14] [%] | activity, percent of control [15] [%] | Potency [16] | max response [17] | max response [18] | Potency [19] | remaining proliferation (% of control), lower = more inhibition [20] [%] |
| --- | --- | --- | --- | --- | --- | --- | --- | --- | --- | --- | --- | --- | --- | --- | --- | --- | --- | --- | --- | --- |
| CN(Cc1cnc2nc(N)nc(N)c2n1)c1ccc(C(=O)N[C@@H](CCC(=O)O)C(=O)O)cc1 | inactive | 8.82 | 7.1 | 8.39 | 19.5 | 70 | 9.1 | inactive | inactive | 0.0332 µM (active) | 0.0148 µM (active) | 0.0372 µM (active) | inactive |  |  |  |  |  |  |  |
| CC[C@@]1(O)C(=O)OCc2c1cc1n(c2=O)Cc2cc3c(CN(C)C)c(O)ccc3nc2-1 |  | 13.9 | 16.9 | 33.7 | 21.3 | 14.6 | 3.81 | inactive | inactive | 0.0332 µM (active) | 0.0372 µM (active) |  |  | 11.5 | 12.8 | 0.0332 µM (active) |  |  |  |  |
| NS(=O)(=O)c1cc2c(cc1Cl)NCNS2(=O)=O | inactive | 53.2 | 53.5 | 39.6 | 40.8 | 159 | 125 | inactive | inactive | inactive | inactive | inactive | inactive |  |  |  | 6.34% (inactive) and 16.2% (inactive) | -3.61% (inactive) and 2.79% (inactive) |  |  |
| COc1ccccc1OCC(O)CN1CCN(CC(=O)Nc2c(C)cccc2C)CC1 (configuration not stated) | inactive | 126 | 97.5 | 193 | 101 | 126 | 18.6 | inactive | inactive | inactive |  | inactive | inactive |  |  |  | 19.4% (inactive) and 42.5% (inactive) |  | inactive |  |
| Cc1cnc(C(=O)NCCc2ccc(S(=O)(=O)NC(=O)NC3CCCCC3)cc2)cn1 | inactive | 7.98 | 12.7 | 9.38 | 3.73 | 112 | 58.3 | inactive | inactive |  |  |  | inactive |  |  |  | 32.6% (inactive) and 12.5% (inactive) |  | inactive |  |
| CS(=O)(=O)CCNCc1ccc(-c2ccc3ncnc(Nc4ccc(OCc5cccc(F)c5)c(Cl)c4)c3c2)o1 |  | 8.87 | 7.86 | 51.8 | 13 | 4.7 |  | inactive | inactive | 0.59 µM (active) | 2 µM (active) | 13.2 µM (active) | inactive | 0.561 | 12.2 | 8.33 µM (active) |  |  | inactive | 1.42 |
| CC(C)NCC(O)c1ccc(O)c(O)c1 (configuration not stated) | inactive | 10.6 | 91.4 | 9.11 | 9.05 | 46.4 | 16 | inactive | inactive |  |  |  | inactive |  |  |  |  | 0.858% (inactive) and -11.4% (inactive) | inactive |  |
| CCC1(c2ccccc2)C(=O)NCNC1=O | inactive | 109 | 102 | 107 | 91 | 15.1 |  | inactive | inactive | 9.35 µM (active) | 11.8 µM (active) | 14.8 µM (active) | inactive |  |  | 18.7 µM (active) | 16.7% (inactive) and 25% (inactive) | -2.05% (inactive) and -6.21% (inactive) |  |  |
| NC(CO)C(=O)NNCc1ccc(O)c(O)c1O (configuration not stated) | inactive | 84.1 | 125 | 89.1 | 99.5 | 86.9 | 79.5 | inactive and 7.43 µM (active) | inactive |  |  | 26.4 µM (active) | inactive |  |  |  | 0.751% (inactive) |  | inactive |  |
| O=c1c(-c2ccc(O)cc2)coc2cc(O)cc(O)c12 | inactive | 72.2 | 88.4 | 57.2 | 31.8 | 55.3 | 13.8 | inactive |  | 18.7 µM (active) |  | inactive |  |  |  |  | 20.7% (inactive) and 7.37% (inactive) | -13% (inactive) and -14.1% (inactive) | inactive |  |
| O=C1Cc2cc(CCN3CCN(c4nsc5ccccc45)CC3)c(Cl)cc2N1 | inactive | 14.8 | 21.2 | 20.5 | 9.47 | 199 | 94.5 | inactive | inactive |  |  | 23.5 µM (active) | inactive |  |  |  |  |  | inactive |  |
| CC#C[C@]1(O)CC[C@H]2[C@@H]3CCC4=CC(=O)CCC4=C3[C@@H](c3ccc(N(C)C)cc3)C[C@@]21C | inactive | 7.43 | 45.8 | 11.9 | 6.33 | 6.18 | 5.97 | inactive | inactive | 0.187 µM (active) |  | 0.264 µM (active) | inactive |  |  |  |  |  |  |  |
| CC1COc2c(N3CCN(C)CC3)c(F)cc3c(=O)c(C(=O)O)cn1c23 (configuration not stated) | inactive | 59.3 | 84.7 | 76.4 | 76.3 | 147 | 42.1 | inactive | inactive |  |  | inactive | inactive |  |  |  |  |  | inactive |  |
| CS(=O)(=O)Nc1ccc([N+](=O)[O-])cc1Oc1ccccc1 | inactive | 87.3 | 94.3 | 84.4 | 92.7 | 111 | 17 | inactive | inactive |  | 16.6 µM (active) | 14.8 µM (active) | inactive |  |  |  | -0.179% (inactive) and 5.92% (inactive) |  | inactive |  |
| CN1CCN(CCCN2c3ccccc3Sc3ccc(Cl)cc32)CC1 | inactive | 6.12 | 13 | 28.4 | 7.64 | 107 | 22.7 | inactive | inactive |  |  | 26.4 µM (active) |  |  |  |  |  |  |  |  |
| NC12CC3CC(CC(C3)C1)C2 | inactive | 11.2 | 72 | 25.9 | 4.58 | 60.9 | 9.3 | inactive | inactive |  |  |  | inactive |  |  |  |  |  | inactive |  |
